In PubChem BioAssay (Tox21):
Inconclusive results are not listed. Where a call stands in place of a potency, no number is given. The source made the active and inactive calls. Unless noted, the call rests on the fitted dose curve; in most records, active means well fitted curve in the direction sought with a large enough effect in the repeat runs; inconclusive means weak or mixed curves; inactive means no such curve, though single readings can be large; an effect the other way counts as inactive or inconclusive.

Target: Androgen receptor (Homo sapiens) (UniProt P10275)
Sequence (P10275 whole entry, looked up): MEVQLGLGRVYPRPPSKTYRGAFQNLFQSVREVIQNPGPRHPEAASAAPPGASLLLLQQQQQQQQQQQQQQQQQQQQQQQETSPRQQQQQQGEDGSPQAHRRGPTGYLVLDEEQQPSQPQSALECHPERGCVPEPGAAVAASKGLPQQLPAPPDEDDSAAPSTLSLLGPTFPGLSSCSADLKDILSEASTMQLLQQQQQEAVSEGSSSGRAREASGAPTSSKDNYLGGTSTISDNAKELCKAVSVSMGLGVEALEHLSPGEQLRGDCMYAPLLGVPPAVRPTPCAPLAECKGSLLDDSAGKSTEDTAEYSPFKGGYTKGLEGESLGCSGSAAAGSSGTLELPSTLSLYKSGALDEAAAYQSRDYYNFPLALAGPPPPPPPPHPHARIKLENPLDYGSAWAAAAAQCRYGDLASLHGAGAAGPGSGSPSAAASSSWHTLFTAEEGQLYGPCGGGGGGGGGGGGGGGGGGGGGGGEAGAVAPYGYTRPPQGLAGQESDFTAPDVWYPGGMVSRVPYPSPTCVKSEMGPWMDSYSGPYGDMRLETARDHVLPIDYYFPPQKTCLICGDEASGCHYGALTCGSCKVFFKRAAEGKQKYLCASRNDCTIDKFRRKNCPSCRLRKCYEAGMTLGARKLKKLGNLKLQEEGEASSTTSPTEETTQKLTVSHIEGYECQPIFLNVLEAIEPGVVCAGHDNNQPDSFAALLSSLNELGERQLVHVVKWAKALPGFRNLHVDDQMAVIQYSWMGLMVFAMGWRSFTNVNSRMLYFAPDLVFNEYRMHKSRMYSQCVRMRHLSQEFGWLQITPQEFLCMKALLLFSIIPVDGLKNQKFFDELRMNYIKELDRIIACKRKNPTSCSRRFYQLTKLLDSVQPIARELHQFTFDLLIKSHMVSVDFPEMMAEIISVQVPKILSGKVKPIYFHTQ
Assay: qHTS assay to identify small molecule antagonists of the androgen receptor (AR) signaling pathway (AID 743035; active means well fitted inhibition curve with a large enough effect in the signal ratio in the repeat runs, not every such curve was filed as active; the % refers to the signal ratio; further: potency means the concentration at half of the fitted maximal effect)
Conditions: HEK293 AR-UAS-bla, R1881-stimulated, beta-lactamase FRET, 16 h; series mostly up to 58.5 µM
How it was run: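 HEK293 cells stably carrying a UAS-driven beta-lactamase reporter (AR-UAS-bla GripTite) were plated for 4 h at 37C, then given compound and the agonist R1881 and incubated 16 h. Reporter activity was read by LiveBLAzer B/G FRET fluorescence after 2 h at room temperature.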

SMILES	Potency
N#CC(Cl)(Cl)Cl	inactive
CC(Cl)(Cl)[N+](=O)[O-]	inactive
Nc1ccccc1Cl	inactive
O=C(O)c1ccc2[nH]cc(CCCCN3CC=C(c4ccccc4)CC3)c2c1	inactive
C#C[C@]1(O)C=C[C@H]2[C@@H]3CCC4=CC(=O)CC[C@@H]4[C@H]3CC[C@@]21CC	0.19 µM (active)
COc1cc(OC)nc(Oc2cccc(Oc3nc(OC)cc(OC)n3)c2C(=O)O)n1	inactive
CCC(=O)c1ccccc1	inactive
CCCCOC(=O)c1ccccc1C(=O)O	inactive
O=[N+]([O-])c1cccc2c([N+](=O)[O-])cccc12	inactive
Cc1ccccc1CO[C@@H]1C[C@@]2(C(C)C)CC[C@]1(C)O2	inactive
COC(=O)C(c1ccccc1)C1CCCCN1 (stereo not drawn)	inactive
Cc1cnc[nH]1	inactive
c1cc[c]([Hg][c]2ccccc2)cc1	43.6 µM (active)
CCCCOP(=O)(O)OCCCC	inactive
CC(C)CC#N	inactive
COc1ncc(F)c2nc(S(=O)(=O)Nc3c(F)cccc3F)nn12	inactive

Target: Androgen receptor (Homo sapiens) (UniProt P10275)
Assay: qHTS assay to identify small molecule agonists of the androgen receptor (AR) signaling pathway (AID 743036; active means well fitted activation curve with a large enough effect in the signal ratio in the repeat runs, with a control signal flat, not every such curve was filed as active; the % refers to the signal ratio)
Conditions: HEK293 AR-UAS-bla GripTite, beta-lactamase FRET ratio, 16 h; series mostly up to 62.4 µM
How it was run: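 Quantitative HTS of the Tox21 10K library in HEK293 cells bearing a stably integrated UAS-controlled beta-lactamase reporter. Compound exposure lasted 16 h at 37C. Reporter activity was detected by FRET substrate fluorescence after 2 h at room temperature.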

SMILES	outcome
N#CC(Cl)(Cl)Cl	inactive
CC(Cl)(Cl)[N+](=O)[O-]	inactive
Nc1ccccc1Cl	inactive
O=C(O)c1ccc2[nH]cc(CCCCN3CC=C(c4ccccc4)CC3)c2c1	inactive
COc1cc(OC)nc(Oc2cccc(Oc3nc(OC)cc(OC)n3)c2C(=O)O)n1	inactive
O=[N+]([O-])c1cccc2c([N+](=O)[O-])cccc12	inactive
Cc1ccccc1CO[C@@H]1C[C@@]2(C(C)C)CC[C@]1(C)O2	inactive
COC(=O)C(c1ccccc1)C1CCCCN1 (stereo not drawn)	inactive
Cc1cnc[nH]1	inactive
CCOP(=S)(OCC)Oc1ncn(-c2ccccc2)n1	inactive
c1cc[c]([Hg][c]2ccccc2)cc1	inactive
CCCCOP(=O)(O)OCCCC	inactive
CC(C)CC#N	inactive

Target: Androgen receptor (Homo sapiens) (UniProt P10275)
Assay: qHTS assay to identify small molecule agonists of the androgen receptor (AR) signaling pathway using the MDA cell line (AID 743040; further: nearly all actives have a fitted effect of over 20% in size; further: potency means the concentration at half of the fitted maximal effect)
Conditions: MDA-kb2 AR-luc cells, MMTV luciferase, 16 h; series mostly up to 70.3 µM
How it was run: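 Human breast carcinoma MDA-kb2 reporter cells (MMTV-luc, AR/GR elements) were treated for 16 h at 37C in 0% CO2 following a 5 h settling period. Signal was quantified by ONE-Glo luminescence.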

SMILES	Potency
N#CC(Cl)(Cl)Cl	inactive
CC(Cl)(Cl)[N+](=O)[O-]	inactive
Nc1ccccc1Cl	inactive
O=C(O)c1ccc2[nH]cc(CCCCN3CC=C(c4ccccc4)CC3)c2c1	inactive
C#C[C@]1(O)C=C[C@H]2[C@@H]3CCC4=CC(=O)CC[C@@H]4[C@H]3CC[C@@]21CC	0.0133 µM (active)
COc1cc(OC)nc(Oc2cccc(Oc3nc(OC)cc(OC)n3)c2C(=O)O)n1	inactive
CCC(=O)c1ccccc1	inactive
CCCCOC(=O)c1ccccc1C(=O)O	inactive
O=[N+]([O-])c1cccc2c([N+](=O)[O-])cccc12	inactive
Cc1ccccc1CO[C@@H]1C[C@@]2(C(C)C)CC[C@]1(C)O2	inactive
COC(=O)C(c1ccccc1)C1CCCCN1 (stereo not drawn)	inactive
Cc1cnc[nH]1	inactive
CCOP(=S)(OCC)Oc1ncn(-c2ccccc2)n1	inactive
c1cc[c]([Hg][c]2ccccc2)cc1	inactive
CNC(=O)Oc1ccccc1C1OCCO1	inactive
CCCCOP(=O)(O)OCCCC	inactive
CC(C)CC#N	inactive
COc1ncc(F)c2nc(S(=O)(=O)Nc3c(F)cccc3F)nn12	inactive

System: not listed separately
Assay: qHTS assay to identify small molecule antagonists of the androgen receptor (AR) signaling pathway using the MDA cell line - cell viability counter screen (AID 743041; further: nearly all actives have a fitted effect of over 45% in size; further: potency means the concentration at half of the fitted maximal effect)
Conditions: MDA-kb2 viability, CellTiter-Fluor, 16 h, cells co-treated with R1881 androgen agonist; series mostly up to 70.3 µM
How it was run: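 Same-well cytotoxicity was assessed by CellTiter-Fluor in MDA-kb2 AR-luc cells after 16 h of compound treatment under R1881 agonism.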

SMILES	Potency
N#CC(Cl)(Cl)Cl	inactive
Cc1cccc(C#N)c1	inactive
CC(Cl)(Cl)[N+](=O)[O-]	inactive
Nc1cc(Cl)ccc1O	inactive
[O]=[Cd]	inactive
Nc1ccccc1Cl	inactive
BrCCCCCCBr	inactive
COc1cccc2c1cc([N+](=O)[O-])c1c(C(=O)O)cc3c(c12)OCO3	34.4 µM (active)
O=C(O)c1ccc2[nH]cc(CCCCN3CC=C(c4ccccc4)CC3)c2c1	inactive
C#C[C@]1(O)C=C[C@H]2[C@@H]3CCC4=CC(=O)CC[C@@H]4[C@H]3CC[C@@]21CC	inactive
CN(N=O)C(N)=O	inactive
COc1cc(OC)nc(Oc2cccc(Oc3nc(OC)cc(OC)n3)c2C(=O)O)n1	inactive
CCNc1nc(NC(C)C)nc(OC)n1	inactive
CCC(=O)c1ccccc1	inactive
CCCCOC(=O)c1ccccc1C(=O)O	inactive
O=[N+]([O-])c1cccc2c([N+](=O)[O-])cccc12	inactive
Cc1ccccc1CO[C@@H]1C[C@@]2(C(C)C)CC[C@]1(C)O2	inactive
COC(=O)C(c1ccccc1)C1CCCCN1 (stereo not drawn)	inactive
Cc1cnc[nH]1	inactive
CCOP(=S)(OCC)Oc1ncn(-c2ccccc2)n1	inactive
c1cc[c]([Hg][c]2ccccc2)cc1	inactive
Nc1cc2c3c(c1)C(c1ccccc1)=N[C@@H](NC(=O)c1cccnc1)C(=O)N3CC2	inactive
CNC(=O)Oc1ccccc1C1OCCO1	inactive
COCC(=O)N(c1c(C)cccc1C)N1CCOC1=O	inactive
CCCCOP(=O)(O)OCCCC	inactive
NC(=S)C(N)=S	inactive
CC(C)CC#N	inactive
COc1ncc(F)c2nc(S(=O)(=O)Nc3c(F)cccc3F)nn12	inactive
CC1(C)C(=O)NC(=O)NC1=O	inactive

Target: Androgen receptor (Homo sapiens) (UniProt P10275)
Assay: qHTS assay to identify small molecule antagonists of the androgen receptor (AR) signaling pathway using the MDA cell line (AID 743042; further: nearly all actives have a fitted effect of over 55% in size)
Conditions: MDA-kb2 AR-luc, MMTV luciferase, R1881 antagonist, 16 h; series mostly up to 70.3 µM
How it was run: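 MDA-kb2 breast carcinoma cells carrying MMTV-luciferase (AR/GR responsive) were co-treated with compounds and the agonist R1881 for 16 h at 37C. Inhibition read as ONE-Glo luminescence; CellTiter-Fluor fluorescence measured in parallel for cytotoxicity.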

SMILES	outcome
N#CC(Cl)(Cl)Cl	inactive
CC(Cl)(Cl)[N+](=O)[O-]	inactive
Nc1ccccc1Cl	inactive
O=C(O)c1ccc2[nH]cc(CCCCN3CC=C(c4ccccc4)CC3)c2c1	inactive
C#C[C@]1(O)C=C[C@H]2[C@@H]3CCC4=CC(=O)CC[C@@H]4[C@H]3CC[C@@]21CC	inactive
COc1cc(OC)nc(Oc2cccc(Oc3nc(OC)cc(OC)n3)c2C(=O)O)n1	inactive
CCC(=O)c1ccccc1	inactive
CCCCOC(=O)c1ccccc1C(=O)O	inactive
O=[N+]([O-])c1cccc2c([N+](=O)[O-])cccc12	inactive
COC(=O)C(c1ccccc1)C1CCCCN1 (stereo not drawn)	inactive
Cc1cnc[nH]1	inactive
CCOP(=S)(OCC)Oc1ncn(-c2ccccc2)n1	inactive
c1cc[c]([Hg][c]2ccccc2)cc1	inactive
CNC(=O)Oc1ccccc1C1OCCO1	inactive
CCCCOP(=O)(O)OCCCC	inactive
CC(C)CC#N	inactive
COc1ncc(F)c2nc(S(=O)(=O)Nc3c(F)cccc3F)nn12	inactive
